From PubChem BioAssay
Entries with a potency or affinity are not part of this list. Unmarked numbers belong to inactive results.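 How the source made its calls: active means a dose-response fit showing signal loss, with half-maximal concentration no higher than twice the top tested dose; inconclusive means flat fit between 30% and 70% signal loss, or poor fit; inactive means the rest.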

Experiment: viability loss in HepG2 hepatoma cells – cell-based, cherry-picks, set 2, cytotoxicity control, dose response (AID 687002)
Details: ATP luminescence (CellTiter-Glo), 48 h; series mostly up to 26 µM; activity change, negative = cytotoxicity: at the top concentration

Going from `COc1ccccc1CNC(=O)COc1ccc2c(c1)CCC2` to `CCNC(=O)COc1cccc(C(=O)NCc2ccccc2)c1`, the “activity change, negative = cytotoxicity” value falls from -1.83% to -3.5%.

Compared with `COCC(=O)N1[C@H](C#N)[C@H](c2ccc(C#Cc3ccccc3F)cc2)[C@H]1CO`, `CC(=O)N1[C@@H](CO)[C@H](c2ccc(-c3ccccc3)cc2)[C@@H]1CNC(=O)C1CC1` is lower in “activity change, negative = cytotoxicity” value: -0.274% for the first, -4.26% for the second.

First: Cc1ccc(NC(=O)[C@H](C)NC(=O)C2CCN(C(=O)[C@@H](N)CC(C)C)CC2)cc1
Second: CCC(C)(C(=O)NC1CCCC1)N(C(C)=O)c1ccc(C)cc1 (stereo not drawn)
The “activity change, negative = cytotoxicity” value of the first is lower: -5.91% for the first, -2.97% for the second.

Compared with `C[C@H](O)C#Cc1cnc2c(c1)C(=O)N([C@@H](C)CO)C[C@@H](C)[C@@H](CN(C)C(=O)Cc1ccncc1)O2`, `C[C@H](CO)N1C[C@H](C)[C@H](CN(C)C(=O)Nc2cccc(F)c2)Oc2ncc(C#CCN(C)C)cc2C1=O` is lower in “activity change, negative = cytotoxicity” value: 2.48% for the first, -10.5% for the second.

First: CCC(=O)N1[C@@H]2c3cccc(=O)n3C[C@H]1[C@H](CO)[C@H]2C(=O)NCc1ccccc1
Second: CN1[C@H](C(=O)N2CCc3ccccc3C2)[C@@H](CO)[C@@H]2Cn3c(ccc(-c4cccnc4)c3=O)[C@@H]21
The “activity change, negative = cytotoxicity” value of the first is lower: -3.01% for the first, 12.8% for the second.

Compared with `Cc1cccc(C)c1NC(=O)C(C)N1CCCCC1` (stereo not drawn), `O=C([C@H]1[C@H](CO)[C@H]2Cn3c(cccc3=O)[C@H]2N1CCC(F)(F)F)N1CCCCC1` is lower in “activity change, negative = cytotoxicity” value: 16.1% for the first, -5.18% for the second.

First: C[C@H]1CN([C@@H](C)CO)C(=O)CCCn2nncc2CO[C@@H]1CN(C)Cc1cccc(C(F)(F)F)c1
Second: COc1ccc(-c2cnc3c(c2)C(=O)N([C@H](C)CO)C[C@H](C)[C@H](CN(C)Cc2ccc(F)cc2)O3)cc1
The “activity change, negative = cytotoxicity” value of the first is lower: -9.78% for the first, 0.022% for the second.

First: C[C@H](CO)N1C[C@H](C)[C@H](CN(C)C(=O)NC2CCCCC2)OCCCC[C@H](C)Oc2ccc(NC(=O)C3CCCCC3)cc2C1=O
Second: C[C@H](CO)N1C[C@H](C)[C@@H](CN(C)Cc2ccncc2)OCCCC[C@H](C)Oc2ccc(NC(=O)NC3CCCCC3)cc2C1=O
The “activity change, negative = cytotoxicity” value of the first is lower: 0.287% for the first, 8.07% for the second.

Compared with `C[C@@H]1CCCCO[C@@H](CN(C)Cc2ccncc2)[C@@H](C)CN([C@H](C)CO)C(=O)c2cc(NC(=O)c3ccncc3)ccc2O1`, `C[C@@H]1CN([C@@H](C)CO)C(=O)c2cc(NS(=O)(=O)c3ccc(F)cc3)ccc2O[C@@H](C)CCCCO[C@@H]1CN(C)Cc1ccc2c(c1)OCO2` is higher in “activity change, negative = cytotoxicity” value: -1.35% for the first, 40.3% for the second.

Compared with `CC(=O)N1CCN(c2ccc(NC(=S)NC(=O)c3ccc(C)c([N+](=O)[O-])c3)cc2)CC1`, `CC1(C(=O)Nc2ccc3ccccc3c2)CCC(=O)N1C1CC1` (stereo not drawn) is higher in “activity change, negative = cytotoxicity” value: 0.867% for the first, 0.951% for the second.

Compared with `C[C@H](O)C#Cc1ccc([C@H]2[C@H](CO)N3CCCCN(CC4CCOCC4)C[C@@H]23)cc1`, `CO[C@H]1CN(C)C(=O)c2cc(NC(=O)c3ccccc3F)ccc2OC[C@H](C)N(CC2CCOCC2)C[C@H]1C` is higher in “activity change, negative = cytotoxicity” value: -19.5% for the first, -11.1% for the second.

First: C[C@H](CO)N1C[C@H](C)[C@@H](CN(C)C(=O)Nc2cccc3ccccc23)Oc2c(cccc2N(C)C)C1=O
Second: C[C@H]1CN([C@@H](C)CO)C(=O)Cc2cc(NC(=O)Nc3ccccc3)ccc2O[C@H]1CN(C)C(=O)Nc1ccc2c(c1)OCO2
The “activity change, negative = cytotoxicity” value of the first is lower: 3.95% for the first, 17% for the second.

Compared with `CCCC#Cc1ccc2c(c1)O[C@@H](CN(C)C)[C@@H](C)CN([C@@H](C)CO)S2(=O)=O`, `Cc1noc(C)c1S(=O)(=O)Nc1ccc2c(c1)C(=O)N([C@H](C)CO)C[C@H](C)[C@H](CN(C)Cc1ccncc1)O2` is higher in “activity change, negative = cytotoxicity” value: -3.99% for the first, 4.58% for the second.

Going from `C[C@H]1CCCCO[C@H](CN(C)S(=O)(=O)c2ccc(Cl)cc2)[C@@H](C)CN([C@@H](C)CO)C(=O)c2cc(NS(=O)(=O)c3cccs3)ccc2O1` to `Cc1noc(C)c1NC(=O)Nc1cccc2c1O[C@@H](CN(C)S(=O)(=O)c1cn(C)cn1)[C@@H](C)CN([C@@H](C)CO)C2=O`, the “activity change, negative = cytotoxicity” value falls from 44% to 0.158%.

Going from `O=C(CSc1ncnc2c1cnn2-c1ccccc1)NC1CCS(=O)(=O)C1` (stereo not drawn) to `CC(C)NC(=O)NCC[C@@H]1CC[C@@H](NC(=O)CN(C)C)[C@@H](CO)O1`, the “activity change, negative = cytotoxicity” value falls from 2.71% to 2.66%.

First: CC(C)NC(=O)Nc1ccc2c(c1)CC(=O)N([C@H](C)CO)C[C@@H](C)[C@H](CN(C)Cc1ccc3c(c1)OCO3)O2
Second: Cc1ccc(S(=O)(=O)N2C[C@@H](O)COC[C@H]3O[C@H](CC(=O)NCc4ccc5c(c4)OCO5)CC[C@@H]32)cc1
The “activity change, negative = cytotoxicity” value of the first is higher: 3.12% [at 23.5 µM] for the first, 1.54% [at 23.5 µM] for the second.

In the case of `Cc1cccc(C)c1NC(=O)CN1CCN(C(=O)CNC(=O)c2ccc(N3CCCC3=O)cc2)CC1`, the “activity change, negative = cytotoxicity” value is reported as 9.91% [at 12 µM].
